Measurements reported in PubChem BioAssay AID1159580 (chemical genetic matrix, 2015).
Several values for one entry are separate records, joined by “and”; a condition that tells them apart may be missing. Equal values may be shown once. The whole screen tested about 5,500 compounds, of which about 2,000 (36%) were called active. Roughly 18% stayed inconclusive and do not appear here. No stated cut-off is given here; in the data, active means normalized growth mostly below about 0.91 (no sharp cut-off); inconclusive means no clear call, values can overlap the other calls; inactive means mostly above about 0.92. The list shows a part of the results.

Assay: chemical genetic growth profiling, strain panel (AID 1159580);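 further: tested at 20 µM; growth read once vehicle control cultures reached saturation at 30 °C; 1 = growth at the plate median or of vehicle wells; lower values mean less growth of the strain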
Conditions: S. cerevisiae deletion strains, growth OD

Measured: normalized growth

C=CC(C1=CC(=O)C(OC)=CC1=O)c1ccc(OC)cc1 (stereo unspecified)
active: locus YAL021C, strain ccr4, hits give low values 0.873 | locus YAL026C, strain drs2, hits give low values 0.765 | locus YAL030W, strain snc1, hits give low values 0.893 | locus YBL061C, strain skt5, hits give low values 0.872 | locus YBR009C, strain hhf1, hits give low values 0.661 | locus YBR023C, strain chs3, hits give low values 0.853 | locus YBR231C, strain swc5, hits give low values 0.854 | locus YBR279W, strain paf1, hits give low values 0.883 | locus YCL011C, strain gbp2, hits give low values 0.857 | locus YCL016C, strain dcc1, hits give low values 0.81 | locus YCL069W, strain vba3, hits give low values 0.911 | locus YDL192W, strain arf1, hits give low values 0.871 | locus YDR069C, strain doa4, hits give low values 0.889 | locus YDR101C, strain arx1, hits give low values 0.906 | locus YDR137W, strain rgp1, hits give low values 0.596 | locus YDR159W, strain sac3, hits give low values 0.813 | locus YDR162C, strain NBP2, hits give low values 0.801 | locus YDR195W, strain ref2 1.16 [resistant] | locus YDR318W, strain mcm21, hits give low values 0.843 | locus YDR388W, hits give low values 0.601 | locus YDR392W, strain spt3, hits give low values 0.23 | locus YDR502C, strain sam2, hits give low values 0.893 | locus YEL003W, strain gim4, hits give low values 0.803 | locus YEL061C, strain CIN8 (second series), hits give low values 0.876 | locus YER015W, strain faa2, hits give low values 0.906 | locus YER016W, strain bim1, hits give low values 0.912 | locus YER155C, strain BEM2 (second series), hits give low values 0.476 | locus YER167W, strain BCK2, hits give low values 0.829 | locus YFR010W, strain ubp6, hits give low values 0.887 | locus YGL086W, strain mad1, hits give low values 0.87 | locus YGL173C, strain kem1, hits give low values 0.853 | locus YGL240W, strain doc1, hits give low values 0.743 | locus YGL253W, strain hxk2, hits give low values 0.813 | locus YGR135W, strain pre9, hits give low values 0.856 | locus YHR013C, strain ard1, hits give low values 0.6 | locus YHR079C, strain IRE1 (second series), hits give low values 0.893 | locus YHR142W, strain chs7, hits give low values 0.637 | locus YHR200W, strain rpn10, hits give low values 0.907 | locus YIR030C, strain dcg1, hits give low values 0.882 | locus YJL095W, strain BCK1 (second series), hits give low values 0.809 | locus YJL129C, strain trk1, hits give low values 0.868 | locus YJL164C, strain tpk1, hits give low values 0.759 | locus YJL166W, strain qcr8, hits give low values 0.588 | locus YJL187C, strain SWE1, hits give low values 0.841 | locus YJR043C, strain POL32, hits give low values 0.832
inactive: locus YAL013W, strain DEP1, hits give low values 0.956 | locus YBR021W, strain FUR4, hits give low values 0.957 | locus YBR171W, strain sec66, hits give low values 0.983 | locus YBR229C, strain ROT2, hits give low values 0.968 | locus YCL029C, strain bik1, hits give low values 0.917 | locus YCL061C, strain MRC1, hits give low values 0.981 | locus YCR088W, strain abp1, hits give low values 0.983 | locus YDL005C, strain med2, hits give low values 1.01 | locus YDL035C, strain GPR1, hits give low values 0.896 | locus YDL040C, strain nat1, hits give low values 0.975 | locus YDL074C, strain BRE1, hits give low values 0.827 | locus YDL101C, strain DUN1, hits give low values 0.939 | locus YDL134C, strain PPH21, hits give low values 0.961 | locus YDL185W, strain tfp1, hits give low values 0.976 | locus YDR001C, strain nth1, hits give low values 0.982 | locus YDR150W, strain NUM1, hits give low values 0.985 | locus YDR297W, strain sur2, hits give low values 0.934 | locus YDR334W, strain swr1, hits give low values 0.918 | locus YDR335W, strain msn5, hits give low values 0.94 | locus YEL037C, strain rad23, hits give low values 0.946 | locus YEL061C, strain CIN8, hits give low values 0.982 | locus YER110C, hits give low values 0.905 | locus YER111C, strain swi4, hits give low values 0.984 | locus YER155C, strain BEM2, hits give low values 0.973 | locus YGL078C, strain dbp3, hits give low values 0.978 | locus YGL167C, strain pmr1, hits give low values 0.978 | locus YGL227W, strain vid30, hits give low values 0.993 | locus YGL248W, strain PDE1, hits give low values 0.948 | locus YGR078C, strain PAC10, hits give low values 0.875 | locus YGR229C, strain SMI1, hits give low values 0.812 | locus YGR252W, strain gcn5, hits give low values 0.77 | locus YHR027C, strain rpn1, hits give low values 0.948 | locus YHR030C, strain SLT2, hits give low values 0.957 and 1 | locus YHR079C, strain IRE1, hits give low values 1.03 | locus YHR094C, strain hxt1, hits give low values 0.947 | locus YHR129C, strain ARP1, hits give low values 0.939 | locus YIL066C, strain RNR3, hits give low values 0.879 | locus YIL073C, strain SPO22, hits give low values 0.929 | locus YIL125W, strain kgd1, hits give low values 0.952 | locus YJL092W, strain hpr5, hits give low values 0.948 | locus YJL095W, strain BCK1, hits give low values 0.894 and 1.04 | locus YJL115W, strain asf1, hits give low values 0.973 | locus YJL134W, strain LCB3, hits give low values 0.967 | locus YJL154C, strain vps35, hits give low values 0.96 | locus YJL168C, strain set2, hits give low values 0.947 | locus YJL187C, strain SWE1 (second series), hits give low values 0.933
